In PubChem BioAssay AID1159580 (chemical genetic matrix, 2015):
In all, about 5,500 compounds went through this assay and about 2,000 (36%) were called active. Another 18% or so got no clear call; they are omitted. No stated cut-off is given here; in the data, active means normalized growth mostly below about 0.91 (no sharp cut-off); inconclusive means no clear call, values can overlap the other calls; inactive means mostly above about 0.92. The list shows a part of the results.

Experiment: chemical genetic growth profiling, strain panel (AID 1159580);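 further: tested at 20 µM; growth read once vehicle control cultures reached saturation at 30 °C; 1 = growth at the plate median or of vehicle wells; lower values mean less growth of the strain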
Details: S. cerevisiae deletion strains, growth OD

Measured: normalized growth

COc1ccc(-c2oc3ccccc3c(=O)c2O)cc1OC
inactive: locus YDL005C, strain med2, active compounds read low 0.915 | locus YGL227W, strain vid30, active compounds read low 0.949 | locus YHR030C, strain SLT2, active compounds read low 1.01 | locus YHR079C, strain IRE1, active compounds read low 0.983 | locus YJL095W, strain BCK1, active compounds read low 0.962 | locus YJR066W, strain TOR1, active compounds read low 0.948 | locus YLR113W, strain HOG1, active compounds read low 0.957 | locus YMR125W, strain sto1, active compounds read low 0.932 | locus YNL183C, strain NPR1, active compounds read low 0.907 | locus YOR231W, strain MKK1, active compounds read low 0.996 | locus YPL256C, strain CLN2, active compounds read low 0.994
active: locus YAL021C, strain ccr4, active compounds read low 0.164 | locus YAL026C, strain drs2, active compounds read low 0.512 | locus YAL030W, strain snc1, active compounds read low 0.739 | locus YBL061C, strain skt5, active compounds read low 0.631 | locus YBR009C, strain hhf1, active compounds read low 0.639 | locus YBR023C, strain chs3, active compounds read low 0.587 | locus YBR171W, strain sec66, active compounds read low 0.848 | locus YBR231C, strain swc5, active compounds read low 0.509 | locus YBR279W, strain paf1, active compounds read low 0.697 | locus YCL011C, strain gbp2, active compounds read low 0.617 | locus YCL016C, strain dcc1, active compounds read low 0.782 | locus YCL061C, strain MRC1, active compounds read low 0.753 | locus YCL069W, strain vba3, active compounds read low 0.762 | locus YCR088W, strain abp1, active compounds read low 0.865 | locus YDL040C, strain nat1, active compounds read low 0.902 | locus YDR001C, strain nth1, active compounds read low 0.914 | locus YDR069C, strain doa4, active compounds read low 0.175 | locus YDR137W, strain rgp1, active compounds read low 0.505 | locus YDR159W, strain sac3, active compounds read low 0.748 | locus YDR195W, strain ref2 0.809 | locus YDR297W, strain sur2, active compounds read low 0.557 | locus YDR334W, strain swr1, active compounds read low 0.524 | locus YDR335W, strain msn5, active compounds read low 0.683 | locus YDR392W, strain spt3, active compounds read low 0.553 | locus YEL003W, strain gim4, active compounds read low 0.6 | locus YEL037C, strain rad23, active compounds read low 0.692 | locus YEL061C, strain CIN8 (second series), active compounds read low 0.882 | locus YER015W, strain faa2, active compounds read low 0.4 | locus YER016W, strain bim1, active compounds read low 0.826 | locus YER111C, strain swi4, active compounds read low 0.696 | locus YER155C, strain BEM2 (second series), active compounds read low 0.687 | locus YFR010W, strain ubp6, active compounds read low 0.633 | locus YGL167C, strain pmr1, active compounds read low 0.742 | locus YGL173C, strain kem1, active compounds read low 0.37 | locus YGL240W, strain doc1, active compounds read low 0.772 | locus YGL253W, strain hxk2, active compounds read low 0.544 | locus YHR013C, strain ard1, active compounds read low 0.466 | locus YHR027C, strain rpn1, active compounds read low 0.315 | locus YHR142W, strain chs7, active compounds read low 0.533 | locus YJL092W, strain hpr5, active compounds read low 0.812 | locus YJL095W, strain BCK1 (second series), active compounds read low 0.548 | locus YJL115W, strain asf1, active compounds read low 0.901 | locus YJL129C, strain trk1, active compounds read low 0.721 | locus YJL154C, strain vps35, active compounds read low 0.809 | locus YJL164C, strain tpk1, active compounds read low 0.497 | locus YJL166W, strain qcr8, active compounds read low 0.527 | locus YJL187C, strain SWE1, active compounds read low 0.635 | locus YKL160W, strain elf1, active compounds read low 0.766 | locus YKR026C, strain gcn3, active compounds read low 0.915 | locus YKR091W, strain srl3, active compounds read low 0.875 | locus YLL001W, strain dnm1, active compounds read low 0.692 | locus YLL026W, active compounds read low 0.798 | locus YLL041C, strain sdh2, active compounds read low 0.85 | locus YLR027C, strain aat2, active compounds read low 0.673 | locus YLR221C, strain rsa3, active compounds read low 0.644 | locus YLR258W, strain gsy2, active compounds read low 0.733 | locus YLR262C, strain YPT6 (second series), active compounds read low 0.371 | locus YLR320W, strain mms22, active compounds read low 0.537 | locus YLR342W, strain FKS1, active compounds read low 0.61 | locus YLR357W, strain rsc2, active compounds read low 0.626 | locus YLR370C, strain arc18, active compounds read low 0.785 | locus YLR384C, strain iki3, active compounds read low 0.76 | locus YML120C, strain ndi1, active compounds read low 0.72 | locus YMR058W, strain fet3, active compounds read low 0.113 | locus YMR129W, active compounds read low 0.825 | locus YMR205C, strain PFK2, active compounds read low 0.369 | locus YMR231W, strain pep5, active compounds read low 0.555 | locus YNL071W, strain lat1, active compounds read low 0.715 | locus YNL209W, strain ssb2, active compounds read low 0.222 | locus YNL248C, strain rpa49, active compounds read low 0.783 | locus YNL322C, strain KRE1 (second series), active compounds read low 0.776 | locus YNR049C, strain mso1, active compounds read low 0.889 | locus YOR001W, strain rrp6, active compounds read low 0.678 | locus YOR070C, strain gyp1, active compounds read low 0.772 | locus YOR080W, strain dia2, active compounds read low 0.445 | locus YOR083W, strain WHI5, active compounds read low 0.617 | locus YOR106W, strain vam3, active compounds read low 0.203 | locus YOR265W, strain rbl2, active compounds read low 0.655 | locus YOR270C, strain vph1, active compounds read low 0.32 | locus YOR290C, strain snf2, active compounds read low 0.607 | locus YPL051W, strain arl3, active compounds read low 0.371 | locus YPL078C, strain atp4, active compounds read low 0.74 | locus YPL106C, strain sse1, active compounds read low 0.572 | locus YPL240C, strain hsp82, active compounds read low 0.771
